# In PubChem BioAssay (NCATS):
# Results filed as inconclusive are left out. Entries that show only a call come without a potency. Active and inactive are the calls of the source. Calls come from the whole dose curve; as a rule, active = well fitted inhibition curve with a large enough effect; inconclusive = small, poorly fitted or top-dose-only effect; inactive = no such curve, though single readings can be large or run the other way.
# Assay: P-glycoprotein substrates identified in KB-3-1 adenocarcinoma cell line, qHTS therapeutic library screen (AID 1346986); note: nearly all actives have a fitted effect of over 60% in size;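 note: potency is for cytotoxicity meaning loss of cell viability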
# Details: KB-3-1 parental cells viability, CellTiter-Glo, 72 h; series mostly up to 44.5 µM
# Experimental: The ATP-binding cassette transporters P-glycoprotein (P-gp) is known to limit brain penetration of many chemotherapy drugs. […] We used the CellTiter-Glo viability assay to test library compounds against the parental KB-3-1 human cervical adenocarcinoma cell line and the colchicine-selected sub-line KB-8-5-11 that over-expresses P-gp. KB-8-5-11 cells were also tested in the presence of a P-gp inhibitor (tariquidar) to assess reversability of transporter-mediated resistance. Of the tested compounds, a total of 90 P-gp substrates were identified including 55 newly identified P-gp substrates. Substrates were confirmed using an orthogonal killing assay against HEK-293 cells transfected with P-gp. As exemplars, we confirmed that AT7159 (cyclin-dependent kinase inhibitor); AT9283, (Janus kinase 2/3 inhibitor); ispinesib (kinesin spindle protein inhibitor); gedatolisib (PKI-587, phosphoinositide 3-kinase/mammalian target of rampamycin inhibitor); GSK-690693 (AKT inhibitor); and KW-2478 (heat shock protein 90 inhibitor) were substrates , and direct ATPase stimulation was assessed. ABCG2 was also found to confer high levels of resistance to AT9283, GSK-690693 and gedatolisib, while ispinesib, AT7519 and KW-2478 were weaker substrates.
# The HeLa derivative cell line, KB-3-1, and its colchicine-selected, P-gp-overexpressing subline, KB-8-5-11 were maintained in DMEM with 10% FCS and Pen/Strep with glutamine at 37 degree C in 5% CO2. For KB-8-5-11 cells, colchicine was added to the medium at a concentration of 100 ng/mL. HEK-293 cells transfected with empty vector (pcDNA) or vector containing human ABCB1 (MDR-19) or ABCG2 (R-5) have been described previously (Robey, Lin, Qiu, Chan & Bates, 2011) and were maintained in EMEM supplemented with 10% FCS, Pen/Strep and glutamine with 2 mg/ml G418 to select for the expression of the transporter. Cultures were confirmed to be free of mycoplasma infection using the MycoAlert Mycoplasma Detection Kit (Lonza, Walkersville, MD). For the screen, assay medium was identical to culture medium except for KB-8-5-11 where colchicine was excluded from the medium.
# All cell lines were plated into 1536-well plates at 500 cells/well in 5 uL media. Compounds were then pinned in dose-response using a 1536-head pin tool (Kalypsis, San Diego, CA) and plates were incubated at 37 degree C in 5% CO2 for an additional 72 h. CellTiter-Glo reagent (Promega) was dispensed into the wells, incubated for 5 min and luminescence was read on a ViewLux instrument (Perkin-Elmer). Cytotoxic compounds were defined as those that yielded a curve class of -1.1, -1.2, -2.1, -2.2, -2.3, or -2.4, a maximum response of >50% and an AC50 of < 10 uM. Cherry-picked hits from screening analysis were tested with both the KB pair of cell lines, and the pcDNA (empty vector control) and MDR-19 (P-gp overexpressing) pair were tested, in the absence and presence of tariquidar.
# Potency is the fitted concentration of half-maximal effect.
SMILES,Potency,outcome
CC(=O)OC12C(O)C(C)C3(O)C4C=C(C)C(=O)C4CC(CO)=CC3C1C2(C)C (stereo not given),inactive,
C=C(C)[C@H]1O[C@H]2CC[C@@]3(C)[C@@](O)(CC[C@H]4[C@@H]5OC(C)(C)[C@H]6C[C@@H]7C(=C)Cc8c(Cl)cc9[nH]c(c5c9c8[C@@]76O)[C@@]43C)[C@]23O[C@@H]3[C@H]1O,inactive,
COc1c(C(C)C)cc2c(c1O)[C@@]1(C(=O)O)CCCC(C)(C)C1CC2 (stereo not given in full),inactive,
COc1cc(C(=O)O[C@H]2[C@@H]3C=CO[C@@H](O[C@@H]4O[C@H](CO)[C@@H](O)[C@H](O)[C@H]4O)[C@@H]3[C@@]3(CO)O[C@@H]23)ccc1O,inactive,
CCN1C[C@]2(COC(=O)c3ccccc3N3C(=O)C[C@H](C)C3=O)CC[C@H](OC)[C@@]34[C@@H]5C[C@H]6[C@H](OC)[C@@H]5[C@](O)(C[C@@H]6OC)[C@](O)([C@@H](OC)[C@H]23)[C@@H]14,inactive,
O=C1C[C@@H]2OCC=C3CN4CC[C@]56c7ccccc7N1[C@H]5[C@H]2[C@H]3C[C@H]46,inactive,
C[C@@]1(C(=O)O)CC[C@]2(C)CC[C@]3(C)C4=CC(=O)c5cc(O)c(O)cc5[C@]4(C)CC[C@@]3(C)[C@@H]2C1,inactive,
COC1CC(O[C@H]2CC[C@@]3(C)C(=CCC4C3C(O)[C@@H](O)[C@]3(C)[C@@H](C(C)=O)CC[C@]43O)C2)OC(C)C1OC1CC(OC)C(OC2OC(C)C(O)C(O)C2O)C(C)O1 (stereo not given in full),,inactive [at 9.29 µM]
O=C(O)c1ccnc2cc(C(OCCN3CCCCC3)c3ccccc3Cl)[nH]c12 (stereo not given),inactive,
C[C@@H]1C(=O)O[C@H]2[C@H](O)[C@@]34[C@@H]5OC(=O)[C@@]3(O[C@@H]3OC(=O)[C@@H](O)[C@@]34[C@H](C(C)(C)C)[C@H]5O)[C@@]12O,inactive,
CCc1c(C(=O)C(N)=O)c2c(OCC(=O)OC)cccc2n1Cc1ccccc1,inactive,
C/C(O)=C(\C#N)C(=O)Nc1cc(Br)ccc1Br,inactive,
C[C@]12CC[C@@H](O)C[C@H]1CC[C@@H]1[C@@H]2CC[C@]2(C)C(=O)CC[C@@H]12,inactive,
CN1C(=O)N(c2ccc(C#N)c(C(F)(F)F)c2)C(=O)[C@]1(CO)c1ccccc1,inactive,
C1=C2CCCN[C@H]2[C@@H]2C[C@H]1[C@H]1CCCCN1C2,inactive,
CCC(C)(C#N)O[C@@H]1O[C@H](CO)[C@@H](O)[C@H](O)[C@H]1O (stereo not given in full),inactive,
CCC1NC(=O)C2C(Cl)C(Cl)CN2C(=O)C(C(C)O)NC(=O)CC(c2ccccc2)NC(=O)C(CO)NC1=O (stereo not given),inactive,
COC(=O)C12C(=O)C(C)(O)C(=O)C1(C)C(C)=CC1C34CCC(OC3=O)C(C)(CO)C4CCC12C (stereo not given),inactive,
CCCN1CCO[C@H]2c3cc(O)ccc3OC[C@@H]21,inactive,
COC1=CC(=O)O[C@@H](/C=C/c2ccccc2)C1,inactive,

SMILES,Potency,outcome
Cc1c(Cl)cccc1S(=O)(=O)Nc1nc(CC(=O)N2CCN(C)CC2)cs1,inactive,
C=C[C@H]1[C@H](O[C@@H]2O[C@H](CO)[C@@H](O)[C@H](O)[C@H]2O)OC=C2C(=O)OCC[C@H]21,inactive,
CCCCCOc1cc2c(cc1-c1cc(/C=C/C(=O)O)ccc1O)C(C)(C)CCC2(C)C,inactive,
C[C@H]1C(=O)O[C@H]2[C@H](O)[C@]34C5OC(=O)[C@]3(O[C@@H]3OC(=O)[C@H](O)C34[C@H](C(C)(C)C)[C@H]5O)C12O (stereo not given in full),inactive,
C/C=C(\C)C(=O)O[C@H]1[C@H](OC(C)=O)[C@]2(CO)[C@H](O)[C@H](O)[C@]3(C)C(=CCC4[C@@]5(C)CC[C@H](O[C@@H]6O[C@H](C(=O)O)[C@@H](O)[C@H](O[C@@H]7OC[C@H](O)[C@H](O[C@@H]8OC[C@H](O)[C@H](O)[C@H]8O)[C@H]7O)[C@H]6O[C@@H]6O[C@H](CO)[C@@H](O)[C@H](O)[C@H]6O)C(C)(C)C5CC[C@]43C)[C@@H]2CC1(C)C (stereo not given in full),,inactive [at 9.29 µM]
Cc1cn(C[C@H](N)C(=O)O)c(=O)n(Cc2cc(-c3ccccc3)sc2C(=O)O)c1=O,inactive,
Cn1ncnc1COc1nn2c(-c3c(F)cccc3F)nnc2cc1C1CCC1,inactive,
COc1cc(C)[nH]c(=O)c1CNC(=O)c1c(C)n([C@H](C)C2CCOCC2)c2ccccc12,inactive,
Oc1ccc2c3c1O[C@H]1[C@H](N(CCCl)CCCl)CC[C@@]4(O)[C@@H](C2)N(CC2CC2)CC[C@]314,,inactive [at 9.29 µM]
CC1=C2C(=O)C3[C@@H](CC=C4C[C@@H](O)CC[C@@]43C)[C@@H]2CC[C@]12O[C@@H]1C[C@H](C)CN[C@H]1[C@H]2C (stereo not given in full),inactive,
COC(=O)C1(C)CCC(O)C2(C)c3c(O)cc(C(C)C)cc3C(O)C(OC(C)=O)C12 (stereo not given),inactive,
C/C=C(\C)C(=O)OC1CC2C(CC=C3CC(OC4CC(OC)C(OC5CC(OC)C(OC6OC(C)C(OC7OC(CO)C(O)C(O)C7O)C(OC)C6O)C(C)O5)C(C)O4)CCC32C)C2(O)CCC(C(C)=O)C12C (stereo not given),,inactive [at 9.29 µM]
CCN1CC2(COC)C3[C@@H](OC)C4C1C3(C1C[C@]3(O)[C@H](OC(=O)c5ccccc5)C1[C@]4(OC(C)=O)[C@@H](O)[C@@H]3OC)[C@H](OC)C[C@H]2O (stereo not given in full),inactive,
COC1=CC(=O)O[C@@H](CCc2ccccc2)C1,inactive,
COC(=O)C1(C)CCC(O)C2(C)c3cc(O)c(C(C)C)cc3C(O)C(OC(C)=O)C12 (stereo not given),inactive,
COc1ccc2c(c1)/C(=C/c1cnc[nH]1)C(=O)N2,7.31 µM (active),
COC1CC(=O)C23C(=O)NC(CC(C)C)C2C(C)=C(C)C(OO)C3/C=C(\C)CCC(O)C1O (stereo not given),inactive,
CCCCCCn1c(=O)c(C(=O)Nc2ccc(C(=O)OCCC)cc2)c(O)c2ccccc21,,inactive [at 9.29 µM]
CC(C)(C)c1cc(C(C)(C)C)c2c(c1)C(O)(C(F)(F)F)C(=O)O2 (stereo not given),inactive,
C=C(CO)C(=O)O[C@H]1C/C(C)=C/CC/C(CO)=C/[C@H]2OC(=O)C(=C)[C@H]12,inactive,
